# Experimental data: PubChem BioAssay
# The source made the active and inactive calls.
# Legend:
# Albumin (Bos taurus) = Albumin (Bos taurus) (UniProt P02769); assay: compounds binding labelled BSA control protein – biochemical, small-molecule microarray, Alexa647 label, 635/667 nm fluorescence, artefact control for SMM control protein annotation, profiling panel (AID 1118); settings: BSA-A647 binding, fluorescence 635 nm, higher = more signal;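 note: score merges 667 nm emission intensity and signal-to-noise per printed compound spot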
# Sequence of Albumin (Bos taurus) (P02769 whole entry, looked up): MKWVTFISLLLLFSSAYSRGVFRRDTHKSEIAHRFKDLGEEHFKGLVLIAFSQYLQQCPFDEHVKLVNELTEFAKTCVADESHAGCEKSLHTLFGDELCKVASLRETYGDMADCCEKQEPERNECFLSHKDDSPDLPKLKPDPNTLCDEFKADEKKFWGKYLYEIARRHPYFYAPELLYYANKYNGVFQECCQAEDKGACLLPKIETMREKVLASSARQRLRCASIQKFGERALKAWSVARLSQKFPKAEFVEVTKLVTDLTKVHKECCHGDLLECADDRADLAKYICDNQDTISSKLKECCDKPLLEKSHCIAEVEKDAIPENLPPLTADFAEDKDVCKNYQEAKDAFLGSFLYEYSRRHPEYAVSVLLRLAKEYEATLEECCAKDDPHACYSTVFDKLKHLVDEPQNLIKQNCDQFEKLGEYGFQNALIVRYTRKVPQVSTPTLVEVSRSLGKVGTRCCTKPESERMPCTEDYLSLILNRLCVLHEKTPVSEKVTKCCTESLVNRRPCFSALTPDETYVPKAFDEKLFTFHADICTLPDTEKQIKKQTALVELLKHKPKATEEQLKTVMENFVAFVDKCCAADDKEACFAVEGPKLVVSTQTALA
# [1] = probe aXIP binding to arrayed compounds – biochemical, NeuroSMM set, 635/667 nm fluorescence, primary screen (AID 1119); settings: small-molecule microarray, higher = more signal, called active from +8 up or from −8 down;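 note: probe is the protein aXip251-270 applied at 1 µg/mL to compound-printed slides; binding of probe to printed compounds measured as 667 nm fluorescence plus signal to noise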
# [2] = probe aNOTCH3 binding on compound microarray – biochemical, small-molecule microarray, 635/667 nm fluorescence, primary screen (AID 1120); settings: higher = more signal;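 note: probe is a biotin-tagged antibody raised against NOTCH3 rather than NOTCH3 protein; score merges spot fluorescence near 667 nm with spot signal to noise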
# [3] = probe aNOTCH2 binding on compound microarray – biochemical, small-molecule microarray, 635/667 nm fluorescence, primary screen (AID 1121); settings: higher = more signal;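 note: score merges feature fluorescence read at 667 nm with its signal to noise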
# [4] = biological target: Carbonic anhydrase 2 (Homo sapiens) (UniProt P00918); assay: compounds binding carbonic anhydrase 2 – biochemical, small-molecule microarray, Alexa647-labelled CAII, profiling panel (AID 1122); settings: CAII-A647 binding fluorescence, higher = more signal
# [5] = COS7 lysate on small-molecule microarray, probe aHis, 635 nm (AID 1123); settings: COS7 cell lysate, fluorescence, higher = more signal;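 note: z-score combines 667nm fluorescence intensity with signal-to-noise per printed compound spot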
# [6] = probe aLAP1 signal on lysate-treated microarray – cell lysate, small-molecule microarray, COS7 lysate, primary screen (AID 1124); settings: probe aLAP1, fluorescence, higher = more signal;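 note: lysate comes from COS7 cells expressing LAP1 and is applied at 0.3 µg/mL; score merges spot fluorescence near 667 nm with signal-to-noise over triplicate slides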
# Sam68 (KHDRBS1) = assay: compounds binding KHDRBS1 protein – biochemical, small-molecule microarray, 635 nm fluorescence, primary screen (AID 1125); settings: higher = more signal;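 note: score merges 667 nm channel intensity with signal to noise over triplicate slides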
# [7] = tested on: Chordin-like protein 2 (CHRDL2); assay: compounds binding chordin-like 2 – biochemical, small-molecule microarray, 635 nm fluorescence, primary screen (AID 1126); settings: fluorescence 635 nm, higher = more signal;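 note: printed compound slides probed with Chrdl2 protein at 4 µg/mL for 1 h at 4 C; score merges 667 nm emission intensity with signal to noise over three replicate slides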
# [8] = biological target: Concanavalin-A (Canavalia ensiformis) (UniProt P02866); assay: compounds binding concanavalin A lectin – biochemical, small-molecule microarray, Alexa647 label, 635 nm, artefact control for SMM control protein annotation, primary screen (AID 1127); settings: ConA-A647 binding fluorescence, higher = more signal;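 note: z combines 667 nm emission intensity with signal-to-noise across three replicate slides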
# Sequence of Concanavalin-A (Canavalia ensiformis) (P02866 whole entry, looked up): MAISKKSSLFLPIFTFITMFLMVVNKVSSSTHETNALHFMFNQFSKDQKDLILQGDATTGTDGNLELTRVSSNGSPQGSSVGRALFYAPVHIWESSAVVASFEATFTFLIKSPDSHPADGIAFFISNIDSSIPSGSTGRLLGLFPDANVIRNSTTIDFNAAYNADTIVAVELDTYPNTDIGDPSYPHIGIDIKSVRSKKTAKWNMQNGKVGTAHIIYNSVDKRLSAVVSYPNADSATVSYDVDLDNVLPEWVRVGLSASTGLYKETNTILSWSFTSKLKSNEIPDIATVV
# [9] = compounds binding Alexa647 anti-His antibody – biochemical, small-molecule microarray, 635 nm fluorescence, artefact control for SMM control protein annotation, primary screen (AID 1128); settings: higher = more signal;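 note: score merges feature fluorescence with signal-to-noise for each printed compound spot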
# [10] = tested on: Human papillomavirus type 1a E7 protein (residues 1-88); assay: HPV1a E7 small-molecule binders, primary screen, biochemical, small-molecule microarray, residues 1-88, 635 nm (AID 1129); settings: small-molecule microarray binding, fluorescence 635 nm; higher = more signal
# [11] = biological target: Focal adhesion kinase 1 (Homo sapiens) (UniProt Q05397); assay: PTK2 protein binding on printed compound slides – biochemical, small-molecule microarray, 635/667 nm fluorescence, BSA, DTT, primary screen (AID 1130); settings: 635 nm fluorescence, higher = more signal;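 note: composite of spot emission at 667 nm and signal to noise over triplicate slides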
# Sequence of Focal adhesion kinase 1 (Homo sapiens) (Q05397 whole entry, looked up): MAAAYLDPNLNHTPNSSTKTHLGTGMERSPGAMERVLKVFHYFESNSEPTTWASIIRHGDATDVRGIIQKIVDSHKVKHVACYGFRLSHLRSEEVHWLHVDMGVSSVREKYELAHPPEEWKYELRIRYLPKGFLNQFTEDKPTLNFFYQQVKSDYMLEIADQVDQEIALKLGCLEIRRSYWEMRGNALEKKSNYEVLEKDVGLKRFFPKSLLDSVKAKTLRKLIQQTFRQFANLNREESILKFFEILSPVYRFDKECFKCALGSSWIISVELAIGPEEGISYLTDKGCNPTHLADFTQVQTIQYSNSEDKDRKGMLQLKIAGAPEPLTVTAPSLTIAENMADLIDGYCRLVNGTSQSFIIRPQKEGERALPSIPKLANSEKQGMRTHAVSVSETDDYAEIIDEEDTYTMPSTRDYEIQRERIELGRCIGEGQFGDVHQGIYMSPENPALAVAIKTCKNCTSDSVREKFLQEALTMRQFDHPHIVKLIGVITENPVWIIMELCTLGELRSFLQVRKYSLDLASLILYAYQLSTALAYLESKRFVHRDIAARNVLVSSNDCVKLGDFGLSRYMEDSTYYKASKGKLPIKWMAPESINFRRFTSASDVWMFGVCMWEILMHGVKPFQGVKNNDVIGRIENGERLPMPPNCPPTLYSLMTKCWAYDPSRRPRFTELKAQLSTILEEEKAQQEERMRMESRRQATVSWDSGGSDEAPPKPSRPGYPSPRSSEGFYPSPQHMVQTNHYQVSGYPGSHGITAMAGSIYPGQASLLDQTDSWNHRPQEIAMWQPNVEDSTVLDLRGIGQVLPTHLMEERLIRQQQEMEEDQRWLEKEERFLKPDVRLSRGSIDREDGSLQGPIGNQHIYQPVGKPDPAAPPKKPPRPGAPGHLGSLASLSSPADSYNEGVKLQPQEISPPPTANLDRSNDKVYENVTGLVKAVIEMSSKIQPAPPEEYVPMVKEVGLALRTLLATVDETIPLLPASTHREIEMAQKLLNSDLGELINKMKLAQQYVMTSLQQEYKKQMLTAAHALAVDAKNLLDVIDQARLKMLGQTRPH
# [12] = tested on: Fibrinogen (Alexa647-labelled); assay: Alexa647-fibrinogen binding to printed small molecules – biochemical, small-molecule microarray, 635/667 nm fluorescence, artefact control for SMM control-protein annotation, profiling panel (AID 1131); settings: fibrinogen-A647 binding fluorescence, higher = more signal;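 note: z-score merges 667 nm fluorescence with per-spot signal-to-noise over triplicate slides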
# [13] = biological target: Follistatin (Homo sapiens) (UniProt P19883); assay: FST protein binding to printed compounds – biochemical, small-molecule microarray, 635/667 nm fluorescence, primary screen (AID 1132); settings: 635 nm fluorescence, higher = more signal
# Sequence of Follistatin (Homo sapiens) (P19883 whole entry, looked up): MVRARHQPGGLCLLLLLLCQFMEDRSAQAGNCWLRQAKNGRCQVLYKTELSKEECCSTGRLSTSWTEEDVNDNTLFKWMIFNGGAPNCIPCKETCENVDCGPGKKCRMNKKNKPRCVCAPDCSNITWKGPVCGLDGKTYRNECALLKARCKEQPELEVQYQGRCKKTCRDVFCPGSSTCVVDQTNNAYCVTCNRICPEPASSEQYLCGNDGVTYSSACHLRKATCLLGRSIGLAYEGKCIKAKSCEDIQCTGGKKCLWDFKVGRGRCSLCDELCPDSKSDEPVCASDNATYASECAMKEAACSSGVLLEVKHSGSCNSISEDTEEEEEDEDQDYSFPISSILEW
# [14] = biological target: Fibroblast growth factor 2 (Homo sapiens) (UniProt P09038); assay: basic fibroblast growth factor binding to printed compounds – biochemical, small-molecule microarray, 635/667 nm fluorescence, primary screen (AID 1133); settings: FGF2, fluorescence 635/667, higher = more signal
# Sequence of Fibroblast growth factor 2 (Homo sapiens) (P09038 whole entry, looked up): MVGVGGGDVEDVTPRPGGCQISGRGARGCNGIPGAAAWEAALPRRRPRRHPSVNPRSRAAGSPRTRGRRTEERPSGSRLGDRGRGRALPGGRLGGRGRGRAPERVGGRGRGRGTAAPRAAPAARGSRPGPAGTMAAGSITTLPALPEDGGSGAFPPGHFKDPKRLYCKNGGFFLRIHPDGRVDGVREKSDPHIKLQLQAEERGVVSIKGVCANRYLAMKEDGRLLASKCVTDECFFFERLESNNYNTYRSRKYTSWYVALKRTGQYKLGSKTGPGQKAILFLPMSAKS
# [15] = JC-1 mitochondrial potential readout, lung cancer cells – cell-based, A549, JC-1 fluorescence, basal, 24 h, 100 nL, profiling panel (AID 1138); settings: higher = more signal;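 note: A549 lung adenocarcinoma cells under basal conditions with no added stimulus; test concentration not given here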
# Lefty1 = Lefty1 protein binding to printed compounds – biochemical, small-molecule microarray, 635/667 nm fluorescence, primary screen (AID 1139); settings: fluorescence 635/667, higher = more signal
# [16] = tested on: wheat germ agglutinin (Triticum aestivum), Alexa647-labelled; assay: Alexa647-WGA lectin binding to printed small molecules – biochemical, small-molecule microarray, 635/667 nm fluorescence, artefact control for SMM control-protein annotation, profiling panel (AID 1140); settings: WGA-A647 binding, 635 nm fluorescence, higher = more signal;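 note: score merges 667 nm feature emission with signal to noise over triplicate slides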
# [17] = biological target: Luciferin 4-monooxygenase (Photinus pyralis) (UniProt P08659); assay: inhibition of purified Photinus pyralis luciferase – biochemical, luminescence, purified enzyme, 2006 set, primary screen (AID 1141); settings: purified firefly luciferase, SteadyGlo luminescence, 30 min; higher = more signal, called active from +8 up or from −8 down;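 note: cell-free assay with purified firefly luciferase at 100 ng per well in PBS; test concentration not given here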
# Sequence of Luciferin 4-monooxygenase (Photinus pyralis) (P08659 whole entry, looked up): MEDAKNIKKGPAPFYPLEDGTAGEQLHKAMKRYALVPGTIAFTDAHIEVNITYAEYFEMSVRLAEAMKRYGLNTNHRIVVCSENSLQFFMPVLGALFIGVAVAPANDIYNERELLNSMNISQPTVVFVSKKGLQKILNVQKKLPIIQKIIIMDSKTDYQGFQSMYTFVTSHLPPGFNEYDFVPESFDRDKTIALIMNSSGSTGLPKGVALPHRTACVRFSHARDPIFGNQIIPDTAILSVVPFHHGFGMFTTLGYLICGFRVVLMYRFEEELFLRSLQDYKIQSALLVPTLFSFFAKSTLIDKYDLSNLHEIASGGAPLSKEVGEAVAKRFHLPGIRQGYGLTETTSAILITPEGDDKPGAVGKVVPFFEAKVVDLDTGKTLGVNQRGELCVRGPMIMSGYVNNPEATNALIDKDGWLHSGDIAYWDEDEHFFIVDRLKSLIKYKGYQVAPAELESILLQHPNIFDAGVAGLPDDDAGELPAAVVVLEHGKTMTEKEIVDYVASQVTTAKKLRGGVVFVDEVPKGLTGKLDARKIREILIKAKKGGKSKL
Structure (SMILES),composite z-score (Albumin (Bos taurus)),composite Z-score [1],composite z-score [2],composite z-score [3],composite z-score [4],composite z-score [5],composite z-score [6],composite z-score (Sam68 (KHDRBS1)),composite z-score [7],composite z-score [8],composite z-score [9],composite z-score [10],composite z-score [11],composite z-score [12],composite z-score [13],composite z-score [14],z-score [15],composite z-score (Lefty1),composite z-score [16],z-score [17]
[N-]=[N+]=Nc1ccccc1C[C@]1(C(N)=O)N=C(c2ccc(OCCCO)cc2)O[C@H]1c1ccccc1N=[N+]=[N-],0.92,-0.199 (inactive),0.231,-0.0091,0.672,0.0754,0.193,1.31,-0.321,1.12,1.91,1.21,-0.0221,0.941,0.228,0.132,-0.777,-0.24,0.448,-4.76 (inactive)
C=CCC(OC(C)=O)[C@@H]1[C@@H](N(Cc2ccc(-c3cccc(C(F)(F)F)c3)o2)C(=O)c2ccc(C)cc2)c2cc(OCCCO)ccc2N1C(=O)c1ccc2ccccc2c1 (stereo not given in full),0.149,-0.0045 (inactive),-0.0377,-0.14,0.151,0.387,-0.0397,-0.285,0.287,0.0961,-0.276,-0.207,0.187,0.188,0.908,0.0013,1.23,0.398,-0.0998,-0.0536 (inactive)
CC(C)C(=C=CC[C@H](O)c1cccc(OCCO)c1)C[C@H](O)c1cc(Cl)cc(Cl)c1O,0.773,-0.0673 (inactive),0.0916,-0.154,0.374,1.14,0.0431,0.801,-0.331,0.943,-0.397,0.637,0.295,0.713,1.31,0.484,0.487,1.3,0.628,-0.316 (inactive)
CC(C)(C)N1CC=CC23O[C@@H]4C=CCCOC(=O)C4[C@H]2C(=O)N(CCO)[C@@H]3C1=O (stereo not given in full),-0.0163,-0.391 (inactive),-0.13,0.226,0.282,-1.09,-0.155,-0.889,-0.267,-1.39,-0.513,-0.991,-0.541,0.0853,-0.607,0.23,-0.845,-0.551,-0.0465,0.0324 (inactive)
CCCC[C@@H]1C[C@H]1[C@@H](NC(=O)Cc1ccccc1)c1ccc(-c2ccccc2)cc1,0.83,0.378 (inactive),-0.006,-0.0242,0.66,2.02,-0.273,0.214,-0.436,0.453,0.272,1.12,0.913,0.655,-0.173,-0.405,0.629,-0.0127,0.0864,0.624 (inactive)
O=C(N1CCCCC1)[C@@]1(CCS(=O)(=O)c2ccccc2)COC(c2ccc(OCCCO)cc2)=N1,0.107,0.674 (inactive),0.289,0.207,0.582,2.66,0.729,1.31,0.225,1.1,2.55,1.22,0.298,0.839,1.4,1.52,0.32,0.126,0.848,-0.0825 (inactive)
NC(=O)NCC#Cc1ccc2c(c1)[C@]1(C(=O)N2)[C@H](C(=O)O)[C@H]2C(=O)O[C@H](c3ccccc3)[C@H](c3ccccc3)N2[C@@H]1c1ccc(OCCO)cc1,0.351,-0.131 (inactive),-0.161,-0.143,0.355,0.822,0.613,1.27,0.241,0.962,0.894,0.643,0.116,0.57,1.18,0.239,-0.765,0.183,0.553,-2.23 (inactive)
CCCNC(=O)[C@@]1(c2ccc([N+](=O)[O-])cc2)CC(=O)N(C2CCCCC2)[C@@H]1c1ccc(CO)cc1,0.0308,0.173 (inactive),0.135,-0.0406,0.66,2.01,0.999,1.25,0.19,0.95,1.86,1.24,0.548,0.831,1.24,1.66,1.34,0.344,0.533,-0.92 (inactive)
CC(C)(C)OC(=O)CC[C@]1(C(=O)NCC(O)CO)N=C(c2ccc(OCCCO)cc2)O[C@H]1c1ccccc1 (stereo not given in full),0.902,0.561 (inactive),-0.0678,-0.0843,0.873,3.11,0.0605,0.723,-0.852,-0.137,0.872,0.937,-0.216,0.118,-0.786,-0.494,0.0908,-1.71,0.94,-1 (inactive)
COCCOC(=O)N1C(=O)[C@@]2(c3cc(C#Cc4ccc(OC)cc4)ccc31)[C@H](c1ccccc1OCCO)N1[C@H](c3ccccc3)[C@H](c3ccccc3)OC(=O)[C@H]1[C@@H]2C(=O)N1CCCCCCC1,0.164,6.24 (inactive),1.81,0.956,0.934,2.08,0.512,0.484,1.43,0.908,0.623,1.2,0.701,-0.183,1.51,1.73,-0.775,1.23,1.33,-0.246 (inactive)
C=CCC(OC(C)=O)[C@@H]1[C@@H](N(Cc2cccc3ccccc23)C(=O)Cc2ccc(OC)cc2)c2cc(OCCCO)ccc2N1C(=O)c1ccc2ccccc2n1 (stereo not given in full),0.249,0.397 (inactive),0.0224,-0.0515,0.189,0.979,0.449,0.404,0.173,-0.212,-0.115,-0.0569,0.833,0.733,0.822,0.0677,0.343,-0.0766,0.174,0.565 (inactive)
